Laboratory results as given in PubChem BioAssay.
“And” between values parts separate entries of the source, which are not always exact repeats. Identical values can stand only once. For part of these data: Potency and affinity values are given separately. The source made the active and inactive calls. Unless noted, how the calls were made is not given here.

How the values were obtained:
[1] = antimalarial activity against Dd2 strain (AID 2302;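 active means growth inhibition above 50% at the single 2 µM test dose, taken to imply half-maximal potency below 2 µM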;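 further: 0% = DMSO untreated growth and 100% = chloroquine plus artemisinin killed control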); settings: P. falciparum Dd2 in RBCs, LDH growth readout, 72 h; at 2 µM; stronger effect = higher value
[2] = HepG2 cytotoxicity, primary screen, cytotoxicity control for P. falciparum antimalarial project, cell-based, ATP luminescence (AID 2303;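 active means inhibition above 50%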;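 further: 0% = DMSO wells and 100% = digitonin-killed cells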); settings: HepG2 viability, 24-48 h, at 10 µM, stronger effect = higher value
[3] = biological target: L-lactate dehydrogenase (Plasmodium falciparum (isolate CDC / Honduras)) (UniProt Q27743); assay: PfLDH activity inhibition – cell lysate, 3D7 strain, counter-screen for P. falciparum growth inhibition project (AID 2304);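 further: 0% = vehicle and 100% = reference inhibitor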; settings: P. falciparum 3D7 crude extract, LDH APAD/NBT absorbance; at 2 µM; stronger effect = higher value
[4] = inhibition of 3D7 malaria parasite growth – strain 3D7 (AID 2306);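 further: 0% = DMSO wells and 100% = chloroquine plus artemisinin control wells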; settings: P. falciparum 3D7 erythrocytic growth, LDH absorbance, 72 h; at 2 µM; stronger effect = higher value
[5] = biological target: Calcium-dependent protein kinase 1 (Plasmodium falciparum (isolate 3D7)) (UniProt P62344); assay: PfCDPK1 kinase inhibitors, biochemical, TCAMS library (AID 1159585; cut-off not given, nearly all actives have IC50 up to about 0.98 µM;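 further: inhibitors leave more ATP so luminescence rises with inhibition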); settings: recombinant PfCDPK1, Kinase-Glo ATP depletion luminescence
[6] = biological target: Plasmodium falciparum protein kinase 6 (PK6, PF3D7_1337100) (UniProt Q8IDW1); assay: PfPK6 kinase inhibitors, biochemical, TCAMS library (AID 1159586); settings: recombinant PfPK6, Kinase-Glo ATP depletion luminescence
[7] = biological target: Protein kinase 7 (PK7), Plasmodium falciparum 3D7 (PF3D7_0213400) (UniProt Q7YTF7); assay: inhibition of Plasmodium PK7 catalytic activity – biochemical, TCAMS antimalarial set, Kinase-Glo luminescence (AID 1159587); settings: recombinant PfPK7, Kinase-Glo ATP depletion luminescence
[8] = biological target: Calcium-dependent protein kinase 4 (Plasmodium falciparum (isolate 3D7)) (UniProt Q8IBS5); assay: PfCDPK4 kinase inhibitors, biochemical, TCAMS library (AID 1159588; cut-off not given, nearly all actives have IC50 up to about 0.91 µM); settings: recombinant PfCDPK4, Kinase-Glo ATP depletion luminescence
Chain of Calcium-dependent protein kinase 4 (Plasmodium falciparum (isolate 3D7)) (Q8IBS5 whole entry, looked up): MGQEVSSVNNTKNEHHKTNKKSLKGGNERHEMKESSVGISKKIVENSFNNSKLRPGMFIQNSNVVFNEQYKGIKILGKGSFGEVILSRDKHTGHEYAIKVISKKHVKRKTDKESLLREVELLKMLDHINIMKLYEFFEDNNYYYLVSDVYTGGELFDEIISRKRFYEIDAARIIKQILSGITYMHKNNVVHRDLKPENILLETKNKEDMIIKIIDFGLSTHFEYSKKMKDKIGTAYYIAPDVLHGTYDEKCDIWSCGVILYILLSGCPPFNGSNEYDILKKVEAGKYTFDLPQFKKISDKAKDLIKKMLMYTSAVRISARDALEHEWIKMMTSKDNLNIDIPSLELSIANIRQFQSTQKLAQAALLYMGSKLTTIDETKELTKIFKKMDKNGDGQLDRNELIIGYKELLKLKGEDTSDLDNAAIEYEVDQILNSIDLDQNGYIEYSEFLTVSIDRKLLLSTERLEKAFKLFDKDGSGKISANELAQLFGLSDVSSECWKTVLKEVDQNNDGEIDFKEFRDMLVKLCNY

Chain of Plasmodium falciparum protein kinase 6 (PK6, PF3D7_1337100) (Q8IDW1 1-305): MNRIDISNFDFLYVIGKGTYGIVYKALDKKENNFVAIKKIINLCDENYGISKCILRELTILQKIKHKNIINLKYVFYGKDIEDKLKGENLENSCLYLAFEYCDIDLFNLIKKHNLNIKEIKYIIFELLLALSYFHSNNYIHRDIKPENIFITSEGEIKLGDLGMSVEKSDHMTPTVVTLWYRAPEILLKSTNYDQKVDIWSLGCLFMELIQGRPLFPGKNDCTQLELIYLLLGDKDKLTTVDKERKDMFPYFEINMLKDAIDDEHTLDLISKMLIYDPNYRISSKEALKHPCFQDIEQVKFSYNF
Chain of Calcium-dependent protein kinase 1 (Plasmodium falciparum (isolate 3D7)) (P62344 whole entry, looked up): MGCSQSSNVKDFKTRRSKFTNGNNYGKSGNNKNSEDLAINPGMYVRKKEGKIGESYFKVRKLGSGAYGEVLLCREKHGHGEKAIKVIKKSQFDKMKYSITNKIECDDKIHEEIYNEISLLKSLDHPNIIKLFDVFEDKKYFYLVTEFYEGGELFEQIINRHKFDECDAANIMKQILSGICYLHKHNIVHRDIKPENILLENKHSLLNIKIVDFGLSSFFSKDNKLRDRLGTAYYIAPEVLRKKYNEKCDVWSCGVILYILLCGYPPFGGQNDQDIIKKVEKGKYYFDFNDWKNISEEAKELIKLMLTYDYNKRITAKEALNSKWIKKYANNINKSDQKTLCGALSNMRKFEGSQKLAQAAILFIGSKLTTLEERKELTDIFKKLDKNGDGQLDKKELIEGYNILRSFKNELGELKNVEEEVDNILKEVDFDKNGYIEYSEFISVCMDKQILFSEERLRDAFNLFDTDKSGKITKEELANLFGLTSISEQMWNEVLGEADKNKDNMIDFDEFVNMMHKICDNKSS
Chain of L-lactate dehydrogenase (Plasmodium falciparum (isolate CDC / Honduras)) (Q27743 whole entry, looked up): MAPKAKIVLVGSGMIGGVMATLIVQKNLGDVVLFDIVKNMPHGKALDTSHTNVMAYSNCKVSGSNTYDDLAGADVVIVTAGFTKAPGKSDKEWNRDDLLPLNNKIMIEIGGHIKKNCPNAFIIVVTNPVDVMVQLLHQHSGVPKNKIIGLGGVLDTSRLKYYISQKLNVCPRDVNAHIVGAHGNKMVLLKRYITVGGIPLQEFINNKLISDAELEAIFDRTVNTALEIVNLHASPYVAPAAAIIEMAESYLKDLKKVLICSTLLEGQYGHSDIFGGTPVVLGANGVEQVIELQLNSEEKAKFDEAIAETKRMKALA
Chain of Protein kinase 7 (PK7), Plasmodium falciparum 3D7 (PF3D7_0213400) (Q7YTF7 1-343): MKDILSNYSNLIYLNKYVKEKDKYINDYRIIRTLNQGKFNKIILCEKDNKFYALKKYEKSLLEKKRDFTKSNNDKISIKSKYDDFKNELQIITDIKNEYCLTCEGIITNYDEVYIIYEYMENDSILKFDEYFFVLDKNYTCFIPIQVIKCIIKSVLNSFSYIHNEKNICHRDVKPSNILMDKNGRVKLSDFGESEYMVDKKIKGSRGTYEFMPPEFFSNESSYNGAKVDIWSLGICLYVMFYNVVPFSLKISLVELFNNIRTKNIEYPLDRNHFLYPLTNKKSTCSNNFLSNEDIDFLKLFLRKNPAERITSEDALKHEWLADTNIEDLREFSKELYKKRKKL

O=C(NC1CCC(CN2CCC(c3c[nH]c4ccccc34)CC2)CC1)c1cnn(-c2ccccc2)c1-c1ccccc1Cl (configuration not stated)
active: inhibition [2] 66% | growth inhibition [4] 95%
inactive: growth inhibition [1] 11% | inhibition [3] -6% | outcome [5] | outcome [6] | outcome [7] | outcome [8]

O=C(c1cccs1)N(Cc1cccc(-c2ccc(CNC3CCCC3)cc2)c1)C1CCN(Cc2ccccc2)CC1
active: growth inhibition [1] 74% | growth inhibition [4] 90%
inactive: inhibition [2] 20% | inhibition [3] 0% | outcome [5] | outcome [6] | outcome [7] | outcome [8]

Cc1cc(CN2CCN(CCOC(c3ccccc3)c3ccccc3)CC2)ccc1O
inactive: inhibition [2] 9% | inhibition [3] -1% | outcome [5] | outcome [6] | outcome [7] | outcome [8]
active: growth inhibition [1] 96% | growth inhibition [4] 97%

O=C(COc1ccc(Cl)cc1)N1CCC(CN2CCC(c3c[nH]c4ccccc34)CC2)CC1
active: growth inhibition [4] 89%
inactive: growth inhibition [1] 13% | inhibition [2] 48% | inhibition [3] 1% | outcome [5] | outcome [6] | outcome [7] | outcome [8]

O=C(NC1CCN(CC2(c3ccc(Cl)cc3)CCC2)CC1)c1ccn[nH]1
active: growth inhibition [4] 96%
inactive: growth inhibition [1] 43% | inhibition [2] -7% | inhibition [3] -3% | outcome [5] | outcome [6] | outcome [7] | outcome [8]

OC(CNC1CCCCCCC1)c1ccc(Cl)c(Cl)c1 (configuration not stated)
inactive: inhibition [2] 17% | inhibition [3] -5% | outcome [5] | outcome [6] | outcome [7] | outcome [8]
active: growth inhibition [1] 99% | growth inhibition [4] 100%

CCc1ccc(CC(C)NCC(O)c2ccccc2)cc1 (configuration not stated)
inactive: inhibition [2] -7% | inhibition [3] -3% | outcome [5] | outcome [6] | outcome [7] | outcome [8]
active: growth inhibition [1] 77% | growth inhibition [4] 89%

CC[C@H]1CN2CC[C@@H]1C[C@H]2[C@H](O)c1cc(-c2ccc(Cl)c(Cl)c2)nc2ccc(O)cc12
inactive: inhibition [2] -8% | inhibition [3] -1% | outcome [5] | outcome [6] | outcome [7] | outcome [8]
active: growth inhibition [1] 99% | growth inhibition [4] 98%

COc1ccc(CN2CCN(CCOC(c3ccccc3)c3ccccc3)CC2)c(O)c1
inactive: inhibition [2] 19% | inhibition [3] 0% | outcome [5] | outcome [6] | outcome [7] | outcome [8]
active: growth inhibition [1] 84% | growth inhibition [4] 96%

Oc1ccccc1CN1CCC(CCOC(c2ccccc2)c2ccc(Cl)cc2)CC1 (configuration not stated)
active: growth inhibition [1] 99% | growth inhibition [4] 97%
inactive: inhibition [2] 19% | inhibition [3] -8% | outcome [5] | outcome [6] | outcome [7] | outcome [8]

O=C(C=Cc1ccc([N+](=O)[O-])cc1)NC1CCC(CN2CCC(c3c[nH]c4ccccc34)CC2)CC1 (configuration not stated)
inactive: inhibition [2] 30% and 34% | inhibition [3] -3% | outcome [5] | outcome [6] | outcome [7] | outcome [8]
active: growth inhibition [1] 61% and 81% | growth inhibition [4] 102% and 101%

S=C(NCCc1ccc(Cl)cc1)N1CCC(CN2CCC(c3c[nH]c4ccccc34)CC2)CC1
inactive: growth inhibition [1] 7% | inhibition [2] 31% | inhibition [3] 0% | outcome [5] | outcome [6] | outcome [7] | outcome [8]
active: growth inhibition [4] 90%

CC(Cc1ccc(NC(=O)[C@H](C)NCCc2cccc(Cl)c2)cc1)NCCc1cccc(Cl)c1 (some centres not stated)
active: growth inhibition [1] 54% | inhibition [2] 99% | growth inhibition [4] 100%
inactive: inhibition [3] 2% | outcome [5] | outcome [6] | outcome [7] | outcome [8]

CS(=O)(=O)Nc1ccc2[nH]cc(C3C[C@H]4CC[C@@H](C3)N4CC3CCC(NC(=O)/C=C/c4ccc(Cl)c(Cl)c4)CC3)c2c1 (some centres not stated)
active: growth inhibition [1] 50% | growth inhibition [4] 101%
inactive: inhibition [2] 3% | inhibition [3] 7% | outcome [5] | outcome [6] | outcome [7] | outcome [8]

CC(=O)C1(c2ccccc2)CCN(CCC2(c3ccc(Cl)c(Cl)c3)CN(C(=O)Nc3cc(F)cc(F)c3)CCO2)CC1 (configuration not stated)
inactive: growth inhibition [1] 20% | inhibition [2] 2% | inhibition [3] -1% | outcome [5] | outcome [6] | outcome [7] | outcome [8]
active: growth inhibition [4] 86%

Cc1cc(N)nc2cc(CNCCc3ccccc3Br)ccc12
inactive: inhibition [2] 47% | inhibition [3] 0% | outcome [5] | outcome [6] | outcome [7] | outcome [8]
active: growth inhibition [1] 93% | growth inhibition [4] 101%

CC[C@H]1CN2CC[C@H]1C[C@H]2[C@H](O)c1cc(N2CCCC2)nc2ccc(OC)cc12
active: growth inhibition [1] 100% | growth inhibition [4] 98%
inactive: inhibition [2] -13% | inhibition [3] 6% | outcome [5] | outcome [6] | outcome [7] | outcome [8]

O=C(/C=C/c1c(Cl)cccc1Cl)NC1CCC(CN2[C@@H]3CC[C@H]2CC(c2c[nH]c4ccccc24)C3)CC1 (some centres not stated)
active: growth inhibition [4] 95%
inactive: growth inhibition [1] 18% | inhibition [2] 40% | inhibition [3] -1% | outcome [5] | outcome [6] | outcome [7] | outcome [8]

C#CCN1CCC2=C(C1)c1c(O)cc(C(C)C(C)CCc3ccc(F)cc3)cc1OC2(C)C (configuration not stated)
active: growth inhibition [1] 99% | growth inhibition [4] 100%
inactive: inhibition [2] 10% | inhibition [3] 3% | outcome [5] | outcome [6] | outcome [7] | outcome [8]

C[C@@H](CC1CCCCC1)NCc1ccccc1O
active: growth inhibition [1] 67% | growth inhibition [4] 98%
inactive: inhibition [2] 9% | inhibition [3] 3% | outcome [5] | outcome [6] | outcome [7] | outcome [8]

CCCCCOc1ccc(CC(C)NCC(O)c2cccc(Cl)c2)cc1 (configuration not stated)
inactive: inhibition [2] 0% | inhibition [3] 2% | outcome [5] | outcome [6] | outcome [7] | outcome [8]
active: growth inhibition [1] 99% | growth inhibition [4] 101%

COC(=O)/C=C/c1ccc(CC(C)NCC(O)c2cccc(Br)c2)cc1 (configuration not stated)
active: growth inhibition [1] 93% | growth inhibition [4] 97%
inactive: inhibition [2] 2% | inhibition [3] 5% | outcome [5] | outcome [6] | outcome [7] | outcome [8]

COC(=O)c1ccc(CC(C)NCC(O)c2cccc(SC(F)(F)F)c2)cc1 (configuration not stated)
active: growth inhibition [1] 72% | growth inhibition [4] 96%
inactive: inhibition [2] 7% | inhibition [3] -2% | outcome [5] | outcome [6] | outcome [7] | outcome [8]

CN1CC=C(c2c[nH]c3ccc(OCc4ccccc4)cc23)CC1
active: growth inhibition [1] 97% | growth inhibition [4] 95%
inactive: inhibition [2] -2% | inhibition [3] -2% | outcome [5] | outcome [6] | outcome [7] | outcome [8]

CCCCCc1cc(O)c2c(c1)OC(C)(C)CC2C1=CCN(Cc2cccnc2)CC1 (configuration not stated)
active: growth inhibition [1] 97% | growth inhibition [4] 97%
inactive: inhibition [2] 15% | inhibition [3] -1% | outcome [5] | outcome [6] | outcome [7] | outcome [8]

O=C(/C=C/c1ccc(Cl)c(Cl)c1)NCC1CCC(CN2CCC(c3c[nH]c4ccccc34)CC2)CC1 (configuration not stated)
active: growth inhibition [1] 93% | inhibition [2] 54% | growth inhibition [4] 102%
inactive: inhibition [3] 4% | outcome [5] | outcome [6] | outcome [7] | outcome [8]

Cc1ccc(CC(C)NCC(O)c2cccc(C(F)(F)F)c2)cc1F (configuration not stated)
active: growth inhibition [1] 91% | growth inhibition [4] 97%
inactive: inhibition [2] 15% | inhibition [3] 3% | outcome [5] | outcome [6] | outcome [7] | outcome [8]

CC[C@H]1CN2CC[C@@H]1C[C@H]2[C@H](O)c1cc(N2CCC(O)(c3ccccc3)CC2)nc2ccc(OC)cc12
active: growth inhibition [1] 98% | growth inhibition [4] 101%
inactive: inhibition [2] 14% | inhibition [3] -2% | outcome [5] | outcome [6] | outcome [7] | outcome [8]

CN(C)CCCOc1ccc(CN2CCC(c3c[nH]c4ccc(NCC5CCCCC5)cc34)CC2)cc1
active: growth inhibition [1] 99% | inhibition [2] 58% | growth inhibition [4] 99%
inactive: inhibition [3] 3% | outcome [5] | outcome [6] | outcome [7] | outcome [8]

Cc1ccc(C2(O)C[C@H]3CC[C@@H](C2)N3C)cc1 (some centres not stated)
inactive: growth inhibition [1] 16% | inhibition [2] -6% | inhibition [3] -4% | outcome [5] | outcome [6] | outcome [7] | outcome [8]
active: growth inhibition [4] 92%

CC[C@H]1CN2CC[C@H]1C[C@H]2[C@H](O)c1cc(-c2cccc(C)c2)nc2ccc(OC)cc12
active: growth inhibition [1] 100% | growth inhibition [4] 100%
inactive: inhibition [2] 15% | inhibition [3] 3% | outcome [5] | outcome [6] | outcome [7] | outcome [8]

C/C=C1/CN2CC[C@H]1C[C@H]2[C@H](O)c1ccnc2ccc(OC)cc12
inactive: growth inhibition [1] 45% | inhibition [2] -16% | inhibition [3] 0% | outcome [5] | outcome [6] | outcome [7] | outcome [8]
active: growth inhibition [4] 99%

COc1ccc2[nH]cc(C3C[C@H]4CC[C@@H](C3)N4CCC3CCN(C(=O)/C=C/c4ccc(Cl)c(Cl)c4)CC3)c2c1 (some centres not stated)
active: growth inhibition [1] 80% | growth inhibition [4] 101%
inactive: inhibition [2] 38% | inhibition [3] 5% | outcome [5] | outcome [6] | outcome [7] | outcome [8]

CN(c1cc(NC(=O)c2ccccc2)ccn1)C1CCN(Cc2cccc(F)c2)CC1
active: growth inhibition [1] 94% | growth inhibition [4] 92%
inactive: inhibition [2] -6% | inhibition [3] -3% | outcome [5] | outcome [6] | outcome [7] | outcome [8]

O=C(/C=C/c1ccc(O)cc1)NC1CCC(CN2CCC(c3c[nH]c4ccccc34)CC2)CC1 (configuration not stated)
inactive: inhibition [2] 21% | inhibition [3] -7% | outcome [5] | outcome [6] | outcome [7] | outcome [8]
active: growth inhibition [1] 51% | growth inhibition [4] 99%

CC[C@H]1CN2CC[C@H]1C[C@H]2[C@H](O)c1cc(N2CCCC(CO)C2)nc2ccc(OC)cc12 (some centres not stated)
inactive: inhibition [2] 11% | inhibition [3] 2% | outcome [5] | outcome [6] | outcome [7] | outcome [8]
active: growth inhibition [1] 99% | growth inhibition [4] 100%

COc1ccccc1CC(C)NCC(O)c1cccc(Cl)c1 (configuration not stated)
inactive: inhibition [2] 13% | inhibition [3] -6% | outcome [5] | outcome [6] | outcome [7] | outcome [8]
active: growth inhibition [1] 98% | growth inhibition [4] 97%

Cn1c(C2C[C@H]3CC[C@H](C2)N3CC2CCC(NC(=O)/C=C/c3ccc(Cl)c(Cl)c3)CC2)nc2ccccc21 (some centres not stated)
inactive: inhibition [3] 4% | outcome [5] | outcome [6] | outcome [7] | outcome [8]
active: growth inhibition [1] 51% | inhibition [2] 50% | growth inhibition [4] 100%

Cc1cccc2[nH]cc(C3CCN(CC4CCC(NC(=O)/C=C/c5ccc(Cl)c(Cl)c5)CC4)CC3)c12 (configuration not stated)
active: growth inhibition [1] 97% | inhibition [2] 88% | growth inhibition [4] 101%
inactive: inhibition [3] -4% | outcome [5] | outcome [6] | outcome [7] | outcome [8]
